Drawing on PubChem BioAssay (EPA / NIEHS), this text covers outcome and AC50 for 23 molecules.

Records with an inconclusive call do not appear. Active and inactive are the calls of the source. Rule for the calls: active = hit-call score of the fitted dose curve at least 0.9, where 1 is the maximum; inconclusive = response in the unintended direction; inactive = score below 0.9.

The nature of test [1]: ATG_XTT_Cytotoxicity: Cytotoxicity Assessment in the Attagene TRANS-FACTORIAL HepG2 Assay (AID 2283584).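 For AC50: XTT signal for cell number as viability in transfected HepG2 cells; cells exposed to compound for 24 h before reading; active means loss of viability signal versus DMSO baseline.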 The gist of the method: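 HepG2 cells transiently transfected with GAL4-UAS multiple reporter units, dosed 24 h; cytotoxicity read by XTT as loss of signal versus DMSO baseline.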
A short description of test [2]: TOX21_p53_BLA_p2_viability: Viability Assessment in the Tox21 HCT-116 p53 Agonism Beta-lactamase Assay, Phase 2 (AID 2283591).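 Note: compound exposure lasted 16 h at 37 °C; actives lower the ATP signal meaning cytotoxicity.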 The method in brief: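 HCT116 p53-bla cells, 4000/well, dosed after 5 h plating (217-fold dilution of DMSO stocks) and incubated 16 h at 37C. Viability taken as cellular ATP by CellTiter-Glo luminescence after 30 min RT; signal loss marks cytotoxicity.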

The target in test [3] is Cellular tumor antigen p53 (Homo sapiens) (UniProt P04637). The test can be described thus: TOX21_p53_BLA_p2_ratio: Tox21 HCT-116 p53 Agonism Beta-lactamase Assay, Ratio, Phase 2 (AID 2283592). The method in brief:
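HCT-116 cells with p53-responsive beta-lactamase reporter, 4000 cells/well, preincubated 5 h, then compound in DMSO (217-fold dilution) for 16 h at 37C. CCF4-AM substrate 2 h at room temperature; 460/530 nm emission ratio fitted upward versus DMSO.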

Test [4] in a line: TOX21_p53_BLA_p4_viability: Viability Assessment in the Tox21 HCT-116 p53 Agonism Beta-lactamase Assay, Phase 4 (AID 2283597).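 Note: hits lower the luminescence signal meaning cytotoxicity.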 The gist of the method:
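HCT-116 p53-bla cells, 4000/well, dosed after 5 h attachment and incubated 16 h at 37 °C, 5% CO2. Viability from CellTiter-Glo ATP luminescence after 30 min at room temperature, taken after the beta-lactamase read; loss of signal indicates cytotoxicity.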

Test [5] addresses Cellular tumor antigen p53 (Homo sapiens) (UniProt P04637). As to the kind of experiment: TOX21_p53_BLA_p5_ratio: Tox21 HCT-116 p53 Agonism Beta-lactamase Assay, Ratio, Phase 5 (AID 2283599). The gist of the method: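 HCT-116 p53-bla cells (4000/well) plated 5 h, dosed with compound (217-fold DMSO dilution) for 16 h at 37 C; CCF4-AM substrate 2 h at room temperature. Activity is the 460/530 nm emission ratio (405 nm excitation), fitted in gain-of-signal direction versus DMSO.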

Test [6] can be described thus: TOX21_p53_BLA_p5_viability: Viability Assessment in the Tox21 HCT-116 p53 Agonism Beta-lactamase Assay, Phase 5 (AID 2283600). The gist of the method:
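HCT-116 p53 beta-lactamase reporter cells, 4000/well, were exposed to compound (pin transfer, 217-fold dilution) for 16 hours at 37C. Cellular ATP was read by CellTiter-Glo luminescence after 30 min at room temperature.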

A short description of test [7]: TOX21_p53_BLA_p3_viability: Viability Assessment in the Tox21 HCT-116 p53 Agonism Beta-lactamase Assay, Phase 3 (AID 2283593).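 Note: cells exposed to compound for 16 h before reading.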 The method in brief:
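HCT116 cells, 4000/well, dosed 5 h after plating by pin transfer (217-fold dilution from DMSO stock) and incubated 16 h at 37C, 5% CO2. Viability read as ATP luminescence with CellTiter-Glo after 30 min at room temperature.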

Test [8] concerns the target Cellular tumor antigen p53 (Homo sapiens) (UniProt P04637). As to the kind of experiment: TOX21_p53_BLA_p4_ratio: Tox21 HCT-116 p53 Agonism Beta-lactamase Assay, Ratio, Phase 4 (AID 2283601). The gist of the method: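 HCT-116 p53 beta-lactamase reporter cells (4000/well) preincubated 5 h, then compound (217-fold dilution of DMSO stock) for 16 h at 37C. CCF4-AM substrate added 2 h at room temperature; 460/530 nm emission ratio fitted upward versus DMSO.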

For test [9] the target is unchanged. As to the kind of experiment: TOX21_p53_BLA_p3_ratio: Tox21 HCT-116 p53 Agonism Beta-lactamase Assay, Ratio, Phase 3 (AID 2283596). The gist of the method:
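HCT116 p53-bla cells (4000/well) given compound in DMSO (217-fold dilution) after 5 h, incubated 16 h at 37C. CCF4-AM substrate 2 h at room temperature; 460/530 nm emission ratio, gain fitted against DMSO.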

As a reminder, the AC50 is the concentration at which the activity in the assay is half-maximal.

Sequence of Cellular tumor antigen p53 (Homo sapiens) (P04637 whole entry, looked up): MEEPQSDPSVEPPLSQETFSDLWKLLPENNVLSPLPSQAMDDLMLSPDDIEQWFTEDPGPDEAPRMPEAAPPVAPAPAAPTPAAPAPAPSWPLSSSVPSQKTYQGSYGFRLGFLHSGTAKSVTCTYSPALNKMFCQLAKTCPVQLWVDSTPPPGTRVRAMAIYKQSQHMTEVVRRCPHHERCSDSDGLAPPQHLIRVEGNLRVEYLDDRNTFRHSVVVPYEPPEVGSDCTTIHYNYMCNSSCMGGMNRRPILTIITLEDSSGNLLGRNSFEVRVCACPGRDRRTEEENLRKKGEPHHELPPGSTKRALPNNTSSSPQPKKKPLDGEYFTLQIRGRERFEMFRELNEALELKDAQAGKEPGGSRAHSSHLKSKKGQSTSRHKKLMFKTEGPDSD

In the case of `CC(C)CCCC(C)CC=O` (stereo unspecified), the result in test [1], in [2], in [3], in [4], in test [5] and in [6] was inactive.
As to `C[Si](C)(CCCN)O[Si](C)(C)CCCN`, the result in [1], in [2], in [3], in test [7], in test [4] and in [5] was inactive. Also, in test [8], the result was inactive.
Take `CC1=NC(C)OC1C` (stereo unspecified): the outcome in test [1], in [2], in [3], in test [5], in test [6] and in test [8] was inactive.
For `O=C1c2ccccc2C(=O)C1c1nc2ccccc2c(Br)c1O`, the call in [1], in [2], in [3], in test [7], in [4] and in test [6] was inactive. Further, the result in test [8] was inactive.
For `[Cl][Bi]([Cl])([c]1ccccc1)([c]1ccccc1)[c]1ccccc1`, the AC50 in test [1] is 7.84 µM (active); in test [2] it was 13.9 µM (active); in test [3], 18.4 µM (active); in test [4], 11.2 µM (active); in test [5], 67.7 µM (active); in [6], 58.1 µM (active). Besides, in [8], the AC50 was 14.1 µM (active).
Turning to `c1ccc(CCCc2ccncc2)cc1`, the molecule was classed as inactive in test [1], in test [2], in test [3], in test [9], in test [6] and in test [8].
As for `COCC(C)N` (stereo unspecified), the outcome in test [1], in [2], in test [3], in [9], in test [4] and in test [5] was inactive. The outcome in [8] was inactive.
In the case of `CC(=O)OCC(=O)[C@@]12N=C(C)O[C@@H]1C[C@H]1[C@@H]3CCC4=CC(=O)C=C[C@]4(C)[C@H]3[C@@H](O)C[C@@]12C`, the molecule was called inactive in [1], in test [2], in test [3], in test [4] and in test [8].
For the molecule `CCOC(=O)NNc1nncc2ccccc12`, the call in test [1], in test [2], in test [3], in test [9], in test [5] and in [6] was inactive. The outcome in test [8] was inactive.
In the case of `O=C(Cl)c1cc(C(=O)Cl)cc(C(=O)Cl)c1`, the molecule was called inactive in test [1], in test [2], in [3], in [9], in test [4] and in [5].
As to `COC(=O)c1cc(Cl)ccc1[N+](=O)[O-]`, the call in [1], in [2], in test [3], in test [9], in test [5] and in [8] was inactive.
Regarding `CC(=O)c1ccc[nH]1`, the molecule was called inactive in test [1], in test [2], in test [3], in [9], in [4] and in test [5]. For the same molecule, the result in test [8] was inactive.
`CCC(Cc1ccccc1)(C(=O)c1ccc(N2CCOCC2)cc1)N(C)C` (stereo unspecified): the molecule was classed as inactive in [1], in test [2], in test [3], in [9], in [4] and in [6]. Moreover, the result in test [8] was inactive.
Turning to `Nc1cccc(C(F)(F)F)c1`, the molecule was classed as inactive in [1], in test [2], in [3], in [7], in [4] and in test [8].
Take `COC(=O)c1ccc2cc(C(=O)OC)ccc2c1`: the call in [1], in test [2], in test [3], in test [7], in [4] and in [5] was inactive. Also, the result in test [8] was inactive.
As to `CC=CC(=O)N(CC)c1ccccc1C`, the call in test [1], in test [2], in test [3], in [9], in [4] and in [5] was inactive. Moreover, the result in test [8] was inactive.
`CC(C)COC(=O)C=Cc1ccccc1`: the call in test [1], in test [2], in [3], in [9], in test [5] and in [6] was inactive. Besides, the result in test [8] was inactive.
As to `CC(=O)NS(=O)(=O)c1ccc(N)cc1`, the outcome in test [1], in test [2], in test [3], in test [7], in [4] and in test [5] was inactive. The result in test [6] and in test [8] was inactive.
Regarding `O=c1[nH]c(=O)c2[nH]c(=O)[nH]c2[nH]1`, the result in test [1], in test [2], in test [3], in [5] and in test [8] was inactive.
For `Cc1cccc(N)n1`, the call in test [1], in test [2], in test [3], in [4], in test [5] and in test [6] was inactive. In addition, in test [8], the outcome was inactive.
`CC(C)CC(O)Cc1ccccc1` (stereo unspecified): the call in [1], in [2], in test [3], in [9], in test [4] and in test [5] was inactive. The outcome in [8] was inactive.
Take `CCO[Si](C)(OCC)OCC`: the result in test [1], in [2], in [3], in test [9], in test [5] and in test [6] was inactive. Moreover, the outcome in test [8] was inactive.
Regarding `CN(C)CCCN(C)C`, the molecule was called inactive in test [1], in [2], in test [3], in test [5], in [6] and in test [8].
